PubChem BioAssay AID2315 (National Center for Advancing Translational Sciences (NCATS), 2010)
The campaign covered roughly 290,000 compounds. About 27,000 (9.3%) were called active. Shown is part of a subset that was picked to be rich in actives. Unmarked numbers belong to inactive results. Cut-off read from the data, not from the text of the source: active = inhibition mostly above about 28% (no sharp cut-off); inactive = mostly below about 43%.

Test: A qHTS for Small Molecule Inhibitors of Shiga Toxin; for inhibition: 0% is about no effect
Details: Vero cells, Shiga toxin protein synthesis inhibition reporter; at 38.7 µM, hits give high values

| SMILES | inhibition |
| --- | --- |
| O=C(CSc1nnc(-c2ccncc2)o1)NCc1ccc(Cl)cc1 | -9.29% |
| O=C(/C=C/c1ccc(Cl)cc1)Nc1ccc(Br)cn1 | 34.5% |
| COC(=O)c1nc(NC(=O)c2ccc(F)cc2)n[nH]1 | 0.673% |
| Cc1ccc(C(=O)NCCc2nnc(SCC(=O)Nc3cccc(C(=O)O)c3)n2C)cc1 | -4.17% |
| O=c1o[nH]c(-c2ccccc2)c1N=Nc1c(F)cccc1Cl | -2.82% |
| CCCn1c(=N)n(CC(=O)c2ccc(Cl)c(Cl)c2)c2ccccc21 | -3.46% |
| O=C(NC(=S)Nc1ccc(Cl)c(C(=O)O)c1)c1cncc(Br)c1 | 14.6% |
| O=C1/C(=C/c2cccs2)CCc2ccccc21 | 85.4% (active) |
| O=C(Nc1ccc2c(c1)OCCO2)C(c1ccc(F)cc1)N1CCCCC1 (centres undefined) | 5.25% |
| Cc1ccc(N(Cc2ccc(C(=O)Nc3ccccc3C(=O)NCc3ccco3)cc2)S(C)(=O)=O)cc1C | -16.6% |
| CN(CC(=O)Nc1c(Cl)cccc1Cl)C(=O)c1ccncc1 | -30.3% |
| Oc1ccccc1CN1CCN(C(c2ccccc2)c2ccccc2)CC1 | -6.21% |
| CCC1=C(OC(=O)N(CC)CC)N2C(=O)OC(=NCCc3c[nH]c4ccccc34)[C@]2(C)[C@H]2C1=CC[C@H]1C(=O)N(CC)C(=O)[C@H]12 | 2.44% |
| COc1cccc(-n2c(SCC(=O)c3c[nH]c4ccccc34)nc3ccccc3c2=O)c1 | -9.99% |
| COc1ccc(-c2cn3cccnc3n2)cc1 | 50.1% (active) |
| CN(C)c1nnnn1-c1ccc(Cl)cc1 | 32.8% |
| C[C@H](NC(=O)NCCc1ccccc1)C(=O)O | 8.98% |
| CCCNC(=O)NCc1ccc(N2CCCC2=O)cc1 | -8.65% |
| Cc1cc(C(=O)NNC(=S)NC(C)c2ccccc2)cs1 (centres undefined) | 8.77% |
| COc1ccc(S(=O)(=O)N2CCN(c3ccc(F)cc3)CC2)cc1-c1noc(C)n1 | -2.91% |
| C[N+](C)(C)CCNC(=O)c1cc[n+](Cc2ccccc2)c(/C=N/O)c1 | -12.2% |
| COc1ccc(NC(=S)N2N=CCC2c2ccccc2)cc1 (centres undefined) | 88.7% (active) |
| COCC1CCN(C(=O)c2ccc3oc(Cc4ccccc4)nc3c2)C1 (centres undefined) | 42.2% (active) |
| Cc1nc(NC(=O)C23CCC(C)(C(=O)O2)C3(C)C)sc1C (centres undefined) | -12.8% |
| COC(=O)c1cc(Cl)c(NC(=O)c2ccco2)cc1OC | 29.6% |

| SMILES | inhibition |
| --- | --- |
| CCOC(=O)C1C/C(=C\C(C)=O)c2cccc(C(F)(F)F)c2O1 (centres undefined) | inactive |
| Nc1nc(NCC2CCCO2)nc(Nc2ccccc2F)c1[N+](=O)[O-] (centres undefined) | 3.33% |
| COc1ccc(NS(=O)(=O)c2ccc(NC(=S)NC(=O)CC(C)C)cc2)cc1 | -7.41% |
| CCc1ccc(C(CNc2nc(C(F)(F)F)nc3ccccc23)N(C)C)cc1 (centres undefined) | -12.5% |
| O=C(Nc1c2c(nn1-c1cccc(Cl)c1)CS(=O)(=O)C2)c1cccs1 | 2.33% |
| Cc1ccccc1CCNC(=O)C1CCC(=O)N(Cc2ccc(Cl)cc2)C1 (centres undefined) | 13.3% |
| CCN(Cc1ccccc1)C(=O)CN1C(=S)NC(C)(C)CC1C (centres undefined) | -3.94% |
| Cc1ccc(C(=O)NC(=S)Nc2ccccc2C)cc1 | 97.5% (active) |
| COc1ccc(/C=C/C(=O)OCC(=O)Nc2cccc(Oc3ccccc3)c2)c(OC)c1 | -4.44% |
| CSCC[C@H](NC(=O)OC(C)(C)C)C(=O)N/N=C/c1cc2ccc(C)cc2nc1Cl | -11.9% |
| Cc1ccc(NC(=S)Nc2ncccc2C)c(C)c1 | 54.2% (active) |
| O=C(NCC1CC1)C1(C(F)(F)F)C/C(=C\CCO)CCCO1 (centres undefined) | 2.98% |
| Cc1ccc(-c2ccc(=O)n(Cc3ccc(F)cc3Cl)n2)cc1 | -3.36% |
| COC(=O)c1ccccc1NC(=O)C1(S(=O)(=O)c2ccc(Cl)cc2)CC1 | -19.5% |
| CCCCc1nc2cc(C(=O)N3CCCCC3CCO)ccc2o1 (centres undefined) | 105% (active) |
| O=S(=O)([N-]c1nc2ccccc2nc1-[n+]1ccc(Cc2ccccc2)cc1)c1ccc(Br)s1 | 47.8% (active) |
| COc1ccc(N(CC(=O)NCc2ccc(F)cc2)C(=O)CCC(=O)Nc2nccs2)cc1 | -15.4% |
| CCOC(=O)c1cc(C(=O)Nc2ccc(S(=O)(=O)Nc3ccc(OC)cc3)cc2)nn1C | 5.33% |
| O=C(c1ccco1)N1CCN(C(=O)c2ccc(COc3ccc(F)cc3)o2)CC1 | 2.42% |
| CCOc1ccc(Nc2oc(Cc3ccccc3)nc2C#N)cc1 | 58.5% (active) |
| O=C(/C=C/Nc1ccc(S(=O)(=O)Nc2cnc3ccccc3n2)cc1)c1cccnc1 | 44.7% (active) |
| CCCCNC(=O)CCn1nc(-c2ccc(Cl)cc2)ccc1=O | -6.39% |
| NS(=O)(=O)c1ccc(CCNc2nc(C(F)(F)F)nc3ccccc23)cc1 | -9.53% |
| Cc1nc2ccc(C(=O)N3CCN(c4ccccc4)CC3)cc2s1 | 11.9% |
